Laboratory results: PubChem BioAssay AID652183 (National Center for Advancing Translational Sciences (NCATS), 2013)
Records with an inconclusive call do not appear. Unmarked numbers belong to inactive results. Active and inactive are the calls of the source. Calls follow the shape of the dose curve; as a rule, active = well fitted inhibition curve with a large enough effect; inconclusive = small, poorly fitted or top-dose-only effect; inactive = no such curve, though single readings can be large or run the other way.

Assay: qHTS Assay for Lipid Storage Modulators: Differentiation Assay against Probe and Analogs
Conditions: 3T3-L1 adipocyte differentiation, BODIPY lipid imaging, 8 d; series mostly up to 20 µM; activity change, negative = inhibition: at the top concentration
Text: Storing lipids as a reservoir for energy or the anabolism of elementary metabolites is a common feature of probably all cells and is conserved from bacteria to humans. The universal cellular lipid storage organelle is the so-called lipid storage droplet (LD). Although ubiquitous, LDs share a simple structure composed of a hydrophobic core that harbors the storage lipids, which is shielded by a droplet-specific phospholipid monolayer to which proteins are attached. The current model of LD biogenesis involves an incorporation of the lipid core into the membrane leaflets of the endoplasmic reticulum (ER) followed by a subsequent budding-like maturation of a LD, which ultimately pinches off. Once released, LD volume can increase by localized lipogenesis or fusion of existing droplets. Storage lipids are re-mobilized enzymatically by lipase activity. Lipase regulation in the adipocyte is heavily studied and involves multiple components including catecholamine signaling, the LD-associated proteins Perilipin and comparative gene identification-58 (CGI-58) and at least two lipases named hormone sensitive lipase (HSL) and adipocyte triglyceride lipase (ATGL). LD regulation outside of the adipocyte is poorly understood and only few components are known. However, there is an urgent need to learn more about ectopic fat depots as mislocalized storage of lipids, for example in the liver or muscle, is an eminent health problem associated with insulin resistance or the metabolic syndrome. We developed a laser-scanning cytometer assay to enable 1,536-well screening and combined the results of the small molecules screen with an RNAi database based on lipid storage. […] NIH Chemical Genomics Center [NCGC] MLPCN Grant: MH085686 Assay Submitter (PI): Mathias Beller, Max-Planck-Institut fur Biophysikalische Chemie
3T3L1 cells were obtained from ATCC (CL-173). Pre-adipocyte medium (PM-1), differentiation medium (DM-2) and after adipocyte medium (AM-1) were purchased from Zen-Bio (# PM-1-L1, DM-2-L1, AM-1-L1). 200 uL of PM-1containing 3,000 cells was dispensed into each well of a 96-well plate (Corning, #3340), and the assay plates were incubated at 37 °C, 95% humidity and 5% CO2 for 3-5 days. The differentiation of pre-adipocyte to adipocyte was induced by removing the pre-adipocyte medium and replacing with 200 uL of differentiation medium. 1 uL of compounds at different concentrations dissolved in differentiation medium were added to the assay plates, along with medium exchange for differentiation to test their effects on adipocyte differentiation. The final DMSO concentration was 0.5%.Triacsin C (Sigma-Aldrich T-4540), an inhibitor of long-chain fatty acyl CoA synthetase that blocks synthesis of triglycerides, was used as a positive control for lipid under-storage. After 3 days, differentiation medium was replaced with adipocyte maintenance medium and assay plates were incubated for 5 days. Aspirated the medium, then Cells were fixed using 4% of paraformaldehyde in PBS for 30 minutes at room temperature, washed 3 times with PBS buffer. Finally, the cells were stained using 200 uL of PBS containing BODIPY lipid dye 493/530 (1:2000 dilution, Molecular Probes), Hoechst 33342 (1:1000 dilution, Life Technologies, #H3570) and CellMask deep red dye (1:10,000 dilution, Life Technologies, #H32721) with Washer dispenser EL406(Biotek). Images were acquired using InCell 2000 (GE), number of cells, number of lipids, size of lipids and cells were analysis using GE Investigator software.

| SMILES | activity change, negative = inhibition [%] | Potency |
| --- | --- | --- |
| CCOc1cc(F)c(CCNC(=O)c2cc3sccc3n2Cc2ccccc2)cc1OCC | -65.8 | – |
| CCOc1ccc(CCNC(=O)c2ccc3ccccc3n2)cc1OCC | -81 | – |
| CCOc1ccc(CCNC(=O)c2cc3sccc3n2CCN2CCOCC2)cc1OCC | -18.7 | – |
| CC(C)Oc1ccc(CCNC(=O)c2cc3sccc3n2Cc2ccccc2)cc1OC(C)C | – | 3.98 µM (active) |
| CCOC(=O)C1CCN(C(=O)C(C)(C)NC(=O)Nc2ccc(-c3ccccc3)cc2)CC1 | – | 1.12 µM (active) |
| CCOC(=O)C1CCN(C(=O)C2(NC(=O)Nc3ccccc3Cl)CCC2)CC1 | – | 2.82 µM (active) |
| CCn1c(C(=O)NCCc2ccc(OC)cc2)cc2sccc21 | – | 12.6 µM (active) |
| CCOc1cc(CCNC(=O)c2cc3sccc3n2Cc2ccccc2)cc(F)c1OCC | – | 2.82 µM (active) |
| O=C(NC1CCCc2c1cnn2-c1cccc(O)c1)c1ccccn1 (stereo not given) | – | 3.16 µM (active) |
| CCOc1ccc(CCNC(=O)c2ccnn2Cc2cccc(C)c2)cc1OCC | – | 2.82 µM (active) |
